Experiment in all cases: DAPPL (digital affinity profiling via proximity ligation, sequencing); 10 mM Tris-HCl pH 7.5, 50 mM NaCl, 1 mM DTT, 4% glycerol, room temperature, 30 min; GST-TFs on glutathione beads, 16-mer random dsDNA library, 0.1% formaldehyde crosslink after washing; high values mean tight binding
Details in all cases: protein: recombinant; tags: N-terminal GST; dsDNA, one strand shown

The target in one test is T1, ERF (Homo sapiens, UniProt P50548 1-548).
T1 sequence: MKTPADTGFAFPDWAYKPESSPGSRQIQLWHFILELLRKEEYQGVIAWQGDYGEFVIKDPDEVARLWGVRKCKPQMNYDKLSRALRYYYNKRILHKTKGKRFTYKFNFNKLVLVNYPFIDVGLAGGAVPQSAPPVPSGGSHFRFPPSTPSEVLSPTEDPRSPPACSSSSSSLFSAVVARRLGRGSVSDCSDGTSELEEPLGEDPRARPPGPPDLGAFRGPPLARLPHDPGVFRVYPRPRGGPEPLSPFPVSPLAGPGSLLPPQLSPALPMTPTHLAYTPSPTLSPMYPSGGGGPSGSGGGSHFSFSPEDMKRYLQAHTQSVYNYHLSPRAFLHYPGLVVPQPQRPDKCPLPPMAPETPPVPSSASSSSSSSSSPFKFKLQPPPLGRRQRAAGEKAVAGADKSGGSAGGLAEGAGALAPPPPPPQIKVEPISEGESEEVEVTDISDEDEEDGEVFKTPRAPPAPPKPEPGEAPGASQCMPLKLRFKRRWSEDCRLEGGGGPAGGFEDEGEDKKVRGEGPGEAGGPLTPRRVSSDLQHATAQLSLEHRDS
The essentials: (§1)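 In yeast, human transcription factors were expressed with a GST fusion, then pulled down on glutathione beads and given DNA barcodes. Pooled with a tag-only sample, they were exposed to 200 nmole of a 16-mer random double-stranded DNA library (Tris/NaCl/DTT/glycerol buffer, room temperature, 30 min), washed, crosslinked with 0.1% formaldehyde, proximity-ligated using BsaI/T4 ligase for 1 h at 37 °C, PCR-amplified and read on an Illumina NextSeq500. Each hexamer's frequency of reads for a factor, divided by the matching frequency for the tag-only sample, gives the binding signal.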

The target in a further test is T2, ETV3L (Homo sapiens, UniProt Q6ZN32 1-361).
T2 sequence: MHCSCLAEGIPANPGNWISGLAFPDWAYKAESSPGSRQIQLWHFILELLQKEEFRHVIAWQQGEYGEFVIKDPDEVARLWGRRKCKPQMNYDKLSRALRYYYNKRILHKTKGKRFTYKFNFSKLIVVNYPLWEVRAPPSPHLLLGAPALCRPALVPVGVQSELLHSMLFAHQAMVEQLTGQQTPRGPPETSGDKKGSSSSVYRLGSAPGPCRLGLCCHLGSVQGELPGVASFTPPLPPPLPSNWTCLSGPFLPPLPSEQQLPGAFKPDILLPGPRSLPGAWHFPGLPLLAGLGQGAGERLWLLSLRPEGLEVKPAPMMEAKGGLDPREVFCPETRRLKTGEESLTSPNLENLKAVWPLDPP
Summed up:
as §1

A further test addresses T3, ETS2 (Homo sapiens, UniProt P15036 1-469).
T3 sequence: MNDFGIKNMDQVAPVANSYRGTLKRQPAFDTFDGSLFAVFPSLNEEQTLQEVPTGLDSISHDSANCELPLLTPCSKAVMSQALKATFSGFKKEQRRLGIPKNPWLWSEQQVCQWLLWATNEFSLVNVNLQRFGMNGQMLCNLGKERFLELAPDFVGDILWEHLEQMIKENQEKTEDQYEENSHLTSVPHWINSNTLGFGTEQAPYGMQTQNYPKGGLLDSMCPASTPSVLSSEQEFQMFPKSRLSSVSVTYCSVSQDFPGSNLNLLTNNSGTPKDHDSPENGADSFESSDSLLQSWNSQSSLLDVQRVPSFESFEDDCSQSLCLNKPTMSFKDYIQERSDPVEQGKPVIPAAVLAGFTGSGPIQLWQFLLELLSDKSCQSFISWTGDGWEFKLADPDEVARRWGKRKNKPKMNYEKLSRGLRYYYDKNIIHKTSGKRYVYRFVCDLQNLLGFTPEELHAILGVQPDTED
The essentials: as §1

The target of the next test is T4, SPDEF (Homo sapiens, UniProt O95238 1-335).
T4 sequence: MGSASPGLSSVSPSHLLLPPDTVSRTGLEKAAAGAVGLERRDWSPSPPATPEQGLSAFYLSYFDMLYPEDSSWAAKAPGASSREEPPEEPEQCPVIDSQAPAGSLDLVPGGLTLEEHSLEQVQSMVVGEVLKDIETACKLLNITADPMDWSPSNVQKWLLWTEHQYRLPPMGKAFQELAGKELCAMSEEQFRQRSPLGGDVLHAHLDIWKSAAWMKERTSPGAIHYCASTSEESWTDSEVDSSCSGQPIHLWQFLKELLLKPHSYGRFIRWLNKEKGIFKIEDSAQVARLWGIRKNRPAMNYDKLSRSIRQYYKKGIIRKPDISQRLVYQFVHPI
The essentials:
as §1

In another test the target is T5, ETV7 (Homo sapiens, UniProt Q9Y603 1-341).
T5 sequence: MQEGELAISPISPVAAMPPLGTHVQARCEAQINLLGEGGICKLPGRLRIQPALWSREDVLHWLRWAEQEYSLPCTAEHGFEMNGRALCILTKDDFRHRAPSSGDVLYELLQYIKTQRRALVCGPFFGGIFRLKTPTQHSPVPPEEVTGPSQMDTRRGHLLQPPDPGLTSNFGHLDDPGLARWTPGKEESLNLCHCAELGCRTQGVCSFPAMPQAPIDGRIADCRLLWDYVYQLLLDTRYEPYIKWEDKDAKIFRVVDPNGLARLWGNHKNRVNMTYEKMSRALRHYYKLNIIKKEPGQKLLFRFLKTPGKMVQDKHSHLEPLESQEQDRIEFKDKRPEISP
Summed up: as §1

The next test concerns the target T6, ELF5 (Homo sapiens, UniProt Q9UKW6-2 1-255).
T6 sequence: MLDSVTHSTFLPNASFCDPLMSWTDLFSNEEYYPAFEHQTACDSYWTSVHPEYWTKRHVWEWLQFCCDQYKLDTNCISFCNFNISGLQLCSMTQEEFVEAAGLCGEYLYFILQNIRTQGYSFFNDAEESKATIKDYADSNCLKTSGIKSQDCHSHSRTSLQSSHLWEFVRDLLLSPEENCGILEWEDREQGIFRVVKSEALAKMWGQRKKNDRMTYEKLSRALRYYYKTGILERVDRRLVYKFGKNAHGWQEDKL
The essentials:
as §1

Another test concerns the target T7, ETV3 (Homo sapiens, UniProt P41162-2 1-143).
T7 sequence: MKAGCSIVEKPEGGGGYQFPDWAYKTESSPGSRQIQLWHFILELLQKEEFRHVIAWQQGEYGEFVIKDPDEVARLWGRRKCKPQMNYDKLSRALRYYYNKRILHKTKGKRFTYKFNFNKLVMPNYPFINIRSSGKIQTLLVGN
The essentials: as §1

In a further test the target is ETV6 (Homo sapiens, UniProt P41212 1-452). The essentials:
as §1

Sequence of ETV6 (P41212 whole entry): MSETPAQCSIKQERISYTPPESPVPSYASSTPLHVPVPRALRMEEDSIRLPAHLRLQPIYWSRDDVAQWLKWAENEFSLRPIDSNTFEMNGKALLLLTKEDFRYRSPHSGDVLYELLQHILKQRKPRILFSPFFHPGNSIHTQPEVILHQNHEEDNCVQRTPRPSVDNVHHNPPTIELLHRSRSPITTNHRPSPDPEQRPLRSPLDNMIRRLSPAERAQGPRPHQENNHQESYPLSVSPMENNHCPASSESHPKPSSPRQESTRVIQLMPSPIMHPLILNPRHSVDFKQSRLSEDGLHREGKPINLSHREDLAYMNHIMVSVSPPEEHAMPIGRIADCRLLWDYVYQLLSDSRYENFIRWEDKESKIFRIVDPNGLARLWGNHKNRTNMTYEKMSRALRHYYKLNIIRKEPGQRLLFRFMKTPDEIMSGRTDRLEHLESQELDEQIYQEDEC

As for CCATCA, the binding signal was 1.29 fold enrichment (6-mer frequency, TF over GST control) with ERF; 1.19 fold enrichment (6-mer frequency, TF over GST control) with ETV3L; 1.17 fold enrichment (6-mer frequency, TF over GST control) with ETS2; 1.12 fold enrichment (6-mer frequency, TF over GST control) in the test with SPDEF; 1.25 fold enrichment (6-mer frequency, TF over GST control) with ETV7; 1.12 fold enrichment (6-mer frequency, TF over GST control) with ELF5. Further, the binding signal with ETV3 is 1.12 fold enrichment (6-mer frequency, TF over GST control); with ETV6 it was 1.05 fold enrichment (6-mer frequency, TF over GST control).
Consider CCCCTG, for which the binding signal with ERF is 1.39 fold enrichment (6-mer frequency, TF over GST control); with ETV3L, 1.13 fold enrichment (6-mer frequency, TF over GST control); with ETS2 it was 1.21 fold enrichment (6-mer frequency, TF over GST control); in the test with SPDEF it was 1.17 fold enrichment (6-mer frequency, TF over GST control); with ETV7, 1.13 fold enrichment (6-mer frequency, TF over GST control); in the test with ELF5, 1.15 fold enrichment (6-mer frequency, TF over GST control). Also, the binding signal with ETV3 was 1.07 fold enrichment (6-mer frequency, TF over GST control); with ETV6, 1.07 fold enrichment (6-mer frequency, TF over GST control).
Take TACTGG: the binding signal with ERF is 1.16 fold enrichment (6-mer frequency, TF over GST control); in the test with ETV3L it was 1.11 fold enrichment (6-mer frequency, TF over GST control); with ETS2, 1.08 fold enrichment (6-mer frequency, TF over GST control); with SPDEF it was 1.05 fold enrichment (6-mer frequency, TF over GST control); with ETV7, 1.12 fold enrichment (6-mer frequency, TF over GST control); with ELF5, 1.04 fold enrichment (6-mer frequency, TF over GST control). For the same sequence, the binding signal was 1.11 fold enrichment (6-mer frequency, TF over GST control) with ETV3 and 1.15 fold enrichment (6-mer frequency, TF over GST control) with ETV6.
In the case of TAGCAA, the binding signal was 1.28 fold enrichment (6-mer frequency, TF over GST control) in the test with ERF; 1.22 fold enrichment (6-mer frequency, TF over GST control) with ETV3L; 1.26 fold enrichment (6-mer frequency, TF over GST control) with ETS2; 1.23 fold enrichment (6-mer frequency, TF over GST control) with SPDEF; 1.25 fold enrichment (6-mer frequency, TF over GST control) with ETV7; 1.23 fold enrichment (6-mer frequency, TF over GST control) in the test with ELF5. Moreover, the binding signal with ETV3 is 1.34 fold enrichment (6-mer frequency, TF over GST control); with ETV6, 1.29 fold enrichment (6-mer frequency, TF over GST control).
Turning to TACCGA, the binding signal in the test with ERF was 1.05 fold enrichment (6-mer frequency, TF over GST control); with ETV3L, 1.13 fold enrichment (6-mer frequency, TF over GST control); with ETS2, 1.12 fold enrichment (6-mer frequency, TF over GST control); in the test with SPDEF, 1.12 fold enrichment (6-mer frequency, TF over GST control); with ETV7 it was 1.01 fold enrichment (6-mer frequency, TF over GST control); with ELF5, 1.08 fold enrichment (6-mer frequency, TF over GST control). Moreover, the binding signal is 1.09 fold enrichment (6-mer frequency, TF over GST control) with ETV3 and 1.09 fold enrichment (6-mer frequency, TF over GST control) with ETV6.
With GAATCC, the binding signal with ERF is 1.12 fold enrichment (6-mer frequency, TF over GST control); with ETV3L, 1.11 fold enrichment (6-mer frequency, TF over GST control); with ETS2, 1.13 fold enrichment (6-mer frequency, TF over GST control); with SPDEF, 1.54 fold enrichment (6-mer frequency, TF over GST control); with ETV7, 1.18 fold enrichment (6-mer frequency, TF over GST control); with ELF5 it was 1.03 fold enrichment (6-mer frequency, TF over GST control). Also, the binding signal was 1.14 fold enrichment (6-mer frequency, TF over GST control) in the test with ETV3 and 1.08 fold enrichment (6-mer frequency, TF over GST control) with ETV6.
